# RE007 growth inh = less growth of the S. pombe RE007 Vpr strain; S. pombe RE007 Vpr strain, BacTiter-Glo ATP luminescence, 24 h; Potency, µM (highest dose often 92.2 µM), inactives show at the top dose activity change, negative = less growth, actives largely listed as inhibitors; 360,000 compounds, 0.21% hits; AID 651644; active = well fitted falling curve with a large enough effect; inconclusive = small, poorly fitted or top-dose-only effect; inactive = no such curve, though single readings can be large or run the other way; also: nearly all actives have a fitted effect of over 50% in size
#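 Fission yeast RE007 carrying one integrated HIV-1 vpr copy, seeded at OD 0.01 in PMG+AL medium with 23 nL pinned compound. Grown 24 h at 30 degrees; viability read by BacTiter-Glo luminescence after 5 min.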
# TbPYK inhibitor = T. brucei pyruvate kinase inhibition | Q57TT1 | TbPYK enzyme, Kinase-Glo Plus ATP luminescence, 45 min | Potency, µM (titrated, usually from 76.8 µM), for the others: at the top dose activity, negative = inhibition, usual class: inhibitors | 410,000 compounds, 0.12% hits; also: nearly all actives have a fitted effect of over 50% in size
#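 Glycolytic pyruvate kinase of T. brucei was incubated with substrate, test compound and 130 uM ADP for 45 minutes at room temperature. Luminescent Kinase-Glo Plus signal was measured after 10 minutes.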
# LmPK inh = inhibitors of Leishmania mexicana pyruvate kinase. Q27686. purified LmPK, Kinase-Glo ATP luminescence, 1 h. Potency, µM (series often up to 57.5 µM), inactives show at the top dose activity change, negative = inhibition, most hits filed as inhibitors. 290,000 compounds, 0.37% hits. AID 1721
#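 In 50 mM imidazole pH 7.2 with 7 mM MgCl2, LmPK (0.1 nM) turned over PEP (0.5 mM) and ADP (0.1 mM) for 1 h at room temperature. Luciferase read-out of ATP.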
# Giardia FBPA inh-1 = inhibitors of Giardia lamblia fructose-1,6-bisphosphate aldolase | purified Giardia FBPA | A8B2U2 | 290,000 compounds, 0.71% hits | Potency, µM (doses to about 59.6 µM), for the others: top-dose activity, negative = inhibition, actives largely listed as inhibitors; also: nearly all actives have a fitted effect of over 55% in size
# Target sequence (A8B2U2 whole entry, looked up): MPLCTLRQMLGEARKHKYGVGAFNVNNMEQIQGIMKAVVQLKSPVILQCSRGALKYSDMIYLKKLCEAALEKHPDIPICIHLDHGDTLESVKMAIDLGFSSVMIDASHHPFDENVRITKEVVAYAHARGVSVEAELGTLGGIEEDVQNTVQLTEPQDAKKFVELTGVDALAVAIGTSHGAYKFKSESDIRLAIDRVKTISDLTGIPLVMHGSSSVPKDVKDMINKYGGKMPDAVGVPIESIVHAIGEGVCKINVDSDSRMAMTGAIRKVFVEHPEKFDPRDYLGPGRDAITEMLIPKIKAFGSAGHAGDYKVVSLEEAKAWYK
#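 40 nM FBPA preincubated 10 min at RT with compound (up to 57.5 uM final), then substrate plus GAPDH/TPI/NAD/arsenate coupling and diaphorase/resazurin added. Fluorescence read after 20 min at RT, 525/598 nm.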
# Giardia growth = inhibitors of Giardia lamblia growth | Giardia lamblia trophozoite growth inhibition | Potency, µM (doses to about 57.5 µM), inactives show top-dose activity change, negative = inhibition, actives largely listed as inhibitors | shares compounds with Giardia FBPA inh-1 | 1,500 compounds, 5% hits;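 also: trophozoites exposed to compound for 48 h at 37 °C; nearly all actives have a fitted effect of over 70% in size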
# Mammalian tox = toxic to mammalian cells in Giardia aldolase counter-screen; shares compounds with Giardia FBPA inh-1; mammalian cell viability counter-screen, qHTS; Potency, µM (doses to about 57.5 µM), without a hit: at the top dose viability change, negative = toxicity, actives largely listed as inhibitors; 1,500 compounds, 4% hits; AID 2786;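 also: Chinese hamster ovary cells used as mammalian cytotoxicity surrogate; viability measured as cellular ATP by luminescence; compound exposure lasted 48 h before reading; nearly all actives have a fitted effect of over 60% in size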
# Giardia FBPA inh-2 = confirmation of Giardia fructose-bisphosphate aldolase inhibitors. purified Giardia aldolase enzyme activity, qHTS. shares compounds with Giardia FBPA inh-1. Potency, µM (titrated, usually from 57.5 µM), for inactives: at the highest dose activity change, negative = inhibition, most hits filed as inhibitors. 1,500 compounds, 5% hits; also: nearly all actives have a fitted effect of over 45% in size
# Rabbit aldolase = rabbit FBP aldolase inhibition by Giardia aldolase hits. Potency, µM (doses to about 57.5 µM), for the others: at the top dose activity, negative = inhibition, usual class: inhibitors. Rabbit muscle FBPA enzyme inhibition, selectivity counter-screen. 1,500 compounds, 4% hits. shares compounds with Giardia FBPA inh-1; also: nearly all actives have a fitted effect of over 60% in size
# Target sequence (P00883 whole entry, looked up): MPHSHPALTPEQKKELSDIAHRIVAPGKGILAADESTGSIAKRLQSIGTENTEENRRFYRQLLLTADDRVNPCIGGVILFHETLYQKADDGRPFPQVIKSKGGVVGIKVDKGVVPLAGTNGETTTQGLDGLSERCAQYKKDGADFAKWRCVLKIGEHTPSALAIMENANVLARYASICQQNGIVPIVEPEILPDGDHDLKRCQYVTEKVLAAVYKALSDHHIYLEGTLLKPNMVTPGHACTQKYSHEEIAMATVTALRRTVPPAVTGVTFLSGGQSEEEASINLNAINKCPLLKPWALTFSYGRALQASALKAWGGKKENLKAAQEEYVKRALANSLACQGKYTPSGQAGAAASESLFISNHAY
# GAPDH coupling = GAPDH inhibition flagged for Giardia aldolase hits. shares compounds with Giardia FBPA inh-1. AID 2795. Potency, µM (top dose mostly 57.5 µM), without a hit: at the top dose activity change, negative = inhibition, most hits filed as inhibitors. GAPDH coupling enzyme counterscreen, biochemical, qHTS. 1,500 compounds, 6% hits; also: nearly all actives have a fitted effect of over 55% in size
# * marks the source's active call; other numbers are inactive results; ? = inconclusive; nt = not tested or not shown; [ ] = dose if it differs, or a comment. Rows were chosen to be rich in hits. Some 0.95% of all compounds tested hit in one or more screens of this group. Unless noted, calls follow the shape of the dose curve; as a rule, active = well fitted curve in the direction sought with a large enough effect; inconclusive = small, poorly fitted or top-dose-only effect, or another doubt; inactive = no such curve, though single readings can be large; an effect the other way counts as inactive or inconclusive. % is scaled to controls: 0 for no effect and ±100 for the full control effect; potency is read from the fitted curve at half-maximal effect.
SMILES,RE007 growth inh,TbPYK inhibitor,LmPK inh,Giardia FBPA inh-1,Giardia growth,Mammalian tox,Giardia FBPA inh-2,Rabbit aldolase,GAPDH coupling
O=C(NNc1ccnc2cc(Cl)ccc12)C1CCCCC1,-1%,-3%,-10%,-1%,nt,nt,nt,nt,nt
CC1CCCCN1S(=O)(=O)c1ccc(C(=O)Nc2nnc(C3=COCCO3)o2)cc1 (stereo unspecified),15%,-7%,1%,nt,nt,nt,nt,nt,nt
CC1=C(C(=O)O)N2C(=O)[C@@H](NC(=O)C(N)C3=CCC=CC3)[C@H]2SC1 (stereo partly specified),nt,nt,nt,1%,nt,nt,nt,nt,nt
O=C(Nc1nc2ccccc2s1)c1c(F)cccc1Cl,-23%,5%,-1%,-15%,nt,nt,nt,nt,nt
CC1=C/C(=C(/c2ccc(O)c(C)c2)c2ccccc2S(=O)(=O)O)C=CC1=O,-6%,-1%,nt,nt,nt,nt,nt,nt,nt
COc1ccc(N2CSC3=C(C#N)C(c4cccc(OC)c4OC)CC(=O)N3C2)cc1 (stereo unspecified),-8%,13µM*,13%,2µM*,15%,7%,?,?,?
O=C(c1ccccc1)N1CCN(Cc2ccccc2C(F)(F)F)CC1,-7%,-2%,-3%,20µM*,35%,3%,2%,3%,13%
O=C(COc1ccccc1-c1nnc(-c2ccccc2)o1)Nc1ccc(Br)cc1F,nt,4%,nt,nt,nt,nt,nt,nt,nt
c1cc(-c2cnn3cc(-c4ccc(OCCN5CCCCC5)cc4)cnc23)ccn1,nt,3%,nt,10%,nt,nt,nt,nt,nt
O=C(CN1CCOCC1)Nc1c2c(nc3ccccc13)N(Cc1ccccc1)CC2,-19%,5%,-16%,16µM*,?,-3%,-7%,-3%,-5%
Cc1cccn2c(=O)c(-c3nnn[nH]3)cnc12,nt,-2%,nt,nt,nt,nt,nt,nt,nt
O=c1[nH]c(=S)[nH]c(O)c1C(c1ccccn1)c1c(O)[nH]c(=S)[nH]c1=O,0%,-29%,1%,16µM*,2%[10.4 µM],13%,-2%,11%,-5%
CCOC(=O)c1oc2c(O)c(O)ccc2c(=O)c1-c1nncn1-c1ccccc1,-17%,-7%,-4%,4.5µM*,-28%,-20%,?,?,-18%
CC(=O)Nc1ncc([N+](=O)[O-])s1,nt,2%,nt,nt,nt,nt,nt,nt,nt
CNC(=S)N(C)CCc1cc2c(c(OC)c1C=C1C(=O)NC(=O)NC1=O)OCO2,3%,-10%,-2%,7.1µM*,-9%[38.3 µM],-6%,-9%,1%,3%
O=C(NC(=S)Nc1ccc(Cl)cn1)c1cc([N+](=O)[O-])ccc1N1CCOCC1,23%,1%,-13%,14µM*,15%,18%,3%,-3%,11%
Oc1cc(O)c2c(c1)O[C@H](c1ccc(O)c(O)c1)[C@@H](O)C2,0%[18.4 µM],0%,-2%,-5%,nt,nt,nt,nt,nt
CCOC(=O)N1CCN(Cc2ccccn2)CC1,-6%,0%,-5%,14µM*,33%,-10%,0%,3%,6%
CC(OC(=O)CNS(=O)(=O)c1ccc(C#N)cc1)C(=O)Nc1ccc(Cl)cn1 (stereo unspecified),-9%,3%,nt,nt,nt,nt,nt,nt,nt
CCOC(=O)/C(C#N)=N/Nc1c(C)n(C)n(-c2ccccc2)c1=O,6%,-2%,-2%,16µM*,-5%[10.4 µM],-1%,0%,-4%,-3%
Cc1ccc(CNc2ncnc3c2nnn3C)cc1,nt,0%,nt,nt,nt,nt,nt,nt,nt
CSC1=NS(=O)(=O)c2c(C)nn(C)c2S1,-6%,2.5µM*,29%,16µM*,30%,9%,-3%,40µM*,?
O=C(O)COc1ccc(Br)cc1/C=N\Nc1ccccn1,1%,2%,-2%,11µM*,-20%,-7%,4%,10%,15%
Cc1cc(C(=O)NNC(=O)[C@H](C)NC(=O)c2ccc(Br)cc2)c(C)o1,0%,1%,nt,nt,nt,nt,nt,nt,nt
CC1(C)C(=O)NC2=C1C(=O)C(=O)c1ccccc12,nt,nt,nt,0.16µM*,16µM*,20µM*,1.1µM*,0.89µM*,1.3µM*
SMILES,RE007 growth inh,TbPYK inhibitor,LmPK inh,Giardia FBPA inh-1,Giardia growth,Mammalian tox,Giardia FBPA inh-2,Rabbit aldolase,GAPDH coupling
O=C(O)c1cc(-c2ccccn2)n[nH]1,1%[3.69 µM],nt,-2%,6.3µM*,-9%,-4%,10%,6%,12%
COc1ccc(N2CCN(C(=O)CSc3nnc(C)c(=O)[nH]3)CC2)cc1,-8%,-6%,21%,13µM*,-12%,8%,-8%,11%,6%
O=[N+]([O-])c1ccc(O)c(/C=N/Nc2ccccn2)c1,?,-4%,9%,5µM*,?,20µM*,?,4%,-28%
N/C(=N\NS(=O)(=O)c1ccccc1C(F)(F)F)c1ccccn1,7%,-5%,7%,18µM*,6%[10.4 µM],7%,13%,11%,7%
CN(C)CCCNS(=O)(=O)c1ccc(N2CCN(Cc3ccc4c(c3)OCO4)CC2)c([N+](=O)[O-])c1,-7%,6%,-2%,14µM*,-17%,0%,-7%,-1%,14%
CN1CCN(C(c2cccnc2)c2ccc3cccnc3c2O)CC1 (stereo unspecified),-12%,137%,33%,?,-14%[38.3 µM],-11%,?,-30%,-8%
CNC(=O)N/N=C(\N)c1ccccn1,1%,0%,-4%,?,nt,nt,nt,nt,nt
CCOC(=O)c1ccc(N/C=C/C(=O)C(C)(C)C)cc1,-10%,-15%,3%,-5%,nt,nt,nt,nt,nt
CCN1CCc2nc(N)sc2C1,-22%,?,2%,11µM*,-19%,14%,?,?,28µM*
Cc1cc(Sc2nc(N)ncc2[N+](=O)[O-])ncn1,7%,11%,0%,18µM*,-6%[10.4 µM],?,1%,15%,0%
CCOC(=O)N1CCN(Cc2ccc3ccccc3c2)CC1,-11%,17%,1%,25µM*,9%[10.4 µM],9%,3%,8%,2%
NS(=O)(=O)c1ccc(NC(=S)NC(=O)c2cccs2)cc1,8%,-3%,1%,18µM*,?,7%,7%,5%,4%
Clc1cccc(CNc2cc(-c3ccccc3)nc3nncn23)c1,nt,-2%,nt,nt,nt,nt,nt,nt,nt
